Assay outcomes (PubChem BioAssay)
INS promoter inh – TRM-6 insulin promoter activity inhibition | TRM-6 cells (human fetal islet line), insulin promoter-eGFP reporter, imaging; reporter expression induced with tamoxifen | inhibition, % at 2 µM | 130,000 tested, 0.9% active | AID 1273;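 active = inhibition above the mean plus 3 SD, with well images judged a real hit on visual review, cut at about 60% in these data, passing the limit was not always enough; inconclusive = inhibition over the cutoff but images rejected on review; inactive = inhibition not above the cutoff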
Ins promoter up – MIN6 insulin promoter up-regulation. z-score at 5 µM. 190,000 tested, 0.3% active. MIN6 insulin promoter-GFP reporter, high-content imaging; active compounds read high;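 active = z-score above 3 at 5 µM with at least 500 cells counted in the well; inconclusive = wells under 500 cells, flagged as cytotoxic or low count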
Efa HMGR inh – E. faecalis class II HMG-CoA reductase inhibition; purified E. faecalis HMGR, NADPH absorbance 340 nm kinetic; AID 1066; inhibition, % at 10 µM; 190,000 tested, 0.41% active;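 active = inhibition above a set limit, the median over all tested compounds plus 3 SD, cut at about 9.5% in these data; inconclusive = no clear call, values can overlap the other calls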;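 note: enzyme runs in reverse so mevalonate oxidation gives rising NADPH absorbance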
Autophagy HCS – modulators of autophagy | MEF GFP-LC3 puncta imaging; test concentration mostly 10 µM | calls only at 10 µM (by protocol) | 190,000 tested, 0.98% active;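 active = percentage of spot-positive cells more than 3 SD above its plate mean, without a fluorescence outlier flag or 80% toxicity; inconclusive = no clear call, values can overlap the other calls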
Large screens that a line does not name were inactive. Shown are actives, neighbours in structure and some others; about 1.9% of the full set was active somewhere.

Cc1cccc(CN2C(=O)N/C(=C/c3ccc(C)s3)C2=O)c1	Autophagy HCS active (no result: Ins promoter up)
CO/N=C/c1cccn1-c1nccc(OC)c1C#N	none (no result: INS promoter inh)
Cc1ccc(C(C(=O)NC(C)(C)C)N(Cc2ccc3c(c2)OCO3)C(=O)c2ccc(CN3CCOCC3)o2)o1 (configuration not stated)	Efa HMGR inh 15 (no result: INS promoter inh)
Cc1ccc(/C=C2/NC(=O)N(Cc3ccccc3)C2=O)s1	none (no result: INS promoter inh)
O=C(COC(=O)CCc1nc2ccccc2s1)NC(=O)NCc1ccco1	none
CCOC(=O)Cc1csc(NC(=S)NC(=O)C(C)(C)C)n1	none
C=CCSc1nc2ccccc2n1S(=O)(=O)c1ccc(C)cc1	INS promoter inh 95 (no result: Ins promoter up)
Cc1cc([N+](=O)[O-])nn1CC(=O)Nc1ccccn1	none (no result: Ins promoter up)
Nc1cccc(-c2nc3ccccc3[nH]2)c1	INS promoter inh 75 (no result: Ins promoter up)
CCN(CC)c1ccc2cc(C#N)c(=O)oc2c1	Ins promoter up 4.2
CC(C)N1CCc2c(sc(NC(=O)c3ccc(S(=O)(=O)N4CCc5ccccc54)cc3)c2C(N)=O)C1	Autophagy HCS active (no result: INS promoter inh, Ins promoter up)
N#CCCn1cc(/C=C(\C#N)c2nc3ccccc3s2)c(-c2ccc(F)cc2)n1	INS promoter inh 74.4
O=C(CNc1c(Br)cc(Br)cc1Br)NN=C1CCCCC1	none
CCOC(=O)N1CCN(c2c(N3CCN(c4ccccc4F)CC3)c(=O)c2=O)CC1	none (no result: INS promoter inh, Efa HMGR inh, Autophagy HCS)
COc1ccc(OC)c(NS(=O)(=O)c2ccc(SC)cc2)c1	none (no result: Ins promoter up)
Cn1ncc2c1ncn1nc(CCc3ccccc3)nc21	Ins promoter up 3.58 (no result: INS promoter inh)
CC1(C)Cc2c(sc3ncn4nnnc4c23)CO1	none (no result: INS promoter inh, Efa HMGR inh, Autophagy HCS)
CCc1nnc(NC(=O)CSc2nnc(Cc3cc(=O)[nH]c(=O)[nH]3)n2-c2ccc(OC)cc2)s1	INS promoter inh 78
Cc1cc(NC(=O)c2ccc(S(=O)(=O)N3CCCC3)cc2)nc2c1c(=O)oc1ccccc12	Autophagy HCS active (no result: Ins promoter up)
c1ccc2c(N3CCOCC3)nc(N3CCOCC3)nc2c1	none (no result: Ins promoter up)
CCOc1ccccc1NC(=O)C(NCC1(N2CCCCC2)CCCCC1)c1ccccc1 (configuration not stated)	Autophagy HCS active
Cc1nc(NC(=O)COC(=O)CCS(=O)(=O)c2ccccc2Cl)c(Cl)cc1Cl	Ins promoter up 4.2
CCN(CC)C(=O)Nc1ccc(C(=O)OC)cc1	INS promoter inh 83 (no result: Ins promoter up)
CC(=O)C1=C(C)NC(SCC(=O)c2ccc(C)cc2)=C(C#N)C1c1ccco1 (configuration not stated)	Autophagy HCS active
C=CCn1c(-c2cccs2)nc2nc3ccccc3nc21	none
C/C(CCN1CCCCc2nc(C)c(C)cc21)=N\O[C@H](C)c1cn([C@H](CO)Cc2ccccc2)nn1	Efa HMGR inh 12
O=C(O)C12CC3CC(C1)CC(n1cnc(Cl)n1)(C3)C2	INS promoter inh 100 (no result: Ins promoter up)
O=c1c2ccccc2[nH]c(=S)n1C1CCCCC1	none
Cc1ccc(N(NC(=O)C(O)(c2ccccc2)c2ccccc2)C(=O)CCl)cc1	none
Nc1ccc(-c2nc3ccccc3[nH]2)cc1	none (no result: INS promoter inh)
COC(=O)CCCC1=CC2=CC(=O)C(C)(OC(=O)c3cccs3)C(=O)C2=CN1CCN1CCOCC1 (configuration not stated)	none (no result: INS promoter inh, Efa HMGR inh, Autophagy HCS)
COc1ccc(N=C2S/C(=C\c3ccc(N4CCOCC4)o3)C(=O)N2CCc2c[nH]c3ccccc23)cc1	Autophagy HCS active (no result: Ins promoter up)
COc1ccc(Cn2c(=O)[nH]c3cc(C(=O)NC4CCCC4)ccc3c2=O)cc1	Autophagy HCS active (no result: INS promoter inh, Ins promoter up)
COc1ccc(C(=O)N(CN2CCCC2=O)c2ccc(C)cc2)cc1	Ins promoter up 3.4 (no result: INS promoter inh)
O=C(/C=C/Nc1ccc([N+](=O)[O-])cc1)c1ccc(Br)cc1	Autophagy HCS active
O=C(OCC(=O)N1CCN(C(=O)c2ccco2)CC1)c1ccccc1OCc1ccccc1	Ins promoter up 12
COc1ccc(O)c(/C=N/NC(=O)c2cc(=O)[nH]c3ccccc23)c1	none (no result: INS promoter inh, Efa HMGR inh, Autophagy HCS)
O=C(CSc1ccc2nnc(-c3ccccc3)n2n1)NCc1ccco1	none (no result: INS promoter inh)
C=CCn1c(-c2cccs2)nc2ccccc21	INS promoter inh 80
CC(=O)OCCNc1nc(-c2ccccc2)nc2ccccc12	none (no result: INS promoter inh)
Clc1ccccc1-c1nnc2n1CCCCC2	none (no result: INS promoter inh, Efa HMGR inh, Autophagy HCS)
CCc1ccc([C@@H]2C[C@H]3CN(Cc4ccccc4OC)C(=O)[C@]34CCCN24)cc1	none (no result: INS promoter inh)
CCN(CCCNC(=O)CCCOc1cc(=O)n(C)c2ccccc12)Cc1ccccc1	none
Nc1ccccc1-c1nc2ccccc2[nH]1	INS promoter inh 94
Cc1cc(NCCN2CCOCC2)n2nc(C)c(-c3ccccc3)c2n1	none
O=C1N=C(N2CCCC2)S/C1=C\c1ccccc1	none (no result: Ins promoter up)
CC(=O)N1CCc2cc(S(=O)(=O)NCCC(=O)N3CCN(Cc4ccccc4)CC3)ccc21	Autophagy HCS active
CC1(C)Cc2c(sc3nc[nH]c(=O)c23)CO1	INS promoter inh 100
CCc1sc(C(=O)Nc2ccccc2N2CCOCC2)cc1C	none
COc1ccc(C2C(C(C)=O)=C(C)Nc3ncnn32)cc1OC (configuration not stated)	none (no result: Ins promoter up)
CSc1ccc(CNC(C)(C)CO)cc1	none (no result: Ins promoter up)
O=C(/C=C/Nc1ccc(F)cc1)c1ccc(Br)cc1	none (no result: INS promoter inh)
O=C(CCCN1C(=O)/C(=C/c2ccco2)SC1=S)Nc1ccccc1C(=O)O	none (no result: INS promoter inh, Efa HMGR inh, Autophagy HCS)
COc1ccc(OC)c(NC(=O)c2sc3nc(Cc4ccccc4)cc(C(F)(F)F)c3c2N)c1	Autophagy HCS active
O=[N+]([O-])c1ccc(Nc2c3ccccc3nc3ccccc23)cc1	Autophagy HCS active
CCn1nnnc1SCC(=O)N1CCOCC1	none
